In PubChem BioAssay AID1259313 (Sanford-Burnham Center for Chemical Genomics, 2017) one finds Tm shift relative to glycine control data, which are given here for 65 compounds.

About 8,500 (2.5%) of roughly 340,000 compounds were called active. Many of the other results were omitted from the sample, so actives are more common in it than they were. Values without a mark were called inactive.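 How the source made its calls: active means melting temperature shift of at least 10% of the positive control shift, at one fixed dose; inactive means the rest.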

The subject of this test is Glutamate receptor ionotropic, NMDA 3A (GRIN3A) ligand-binding domain. Put plainly: NR3A LBD thermal stabilization by compounds – biophysical, differential scanning fluorimetry, uHTS, primary screen (AID 1259313). As to conditions: at 25 µM, hits give high values, 0% = protein alone, 100% = glycine-bound protein.
In the case of `O=C(NCc1csc(-c2cccs2)n1)C1CC1`, the Tm shift relative to glycine control is 0.25%.

As for `CCOC(=O)c1ccccc1NC(=O)CSc1nc2ccccc2c(=O)[nH]1`, the Tm shift relative to glycine control was -1.86%.

As to `Cc1ccc(-n2c(C)cc(/C=N\NC(=O)CC(=O)NC(C)C)c2C)cc1`, the Tm shift relative to glycine control is -0.09%.

Take `C=CCc1cccc2cc(C(=O)N3CCN(C(=O)OCC)CC3)c(=O)oc12`: the Tm shift relative to glycine control is -2.65%.

As to `CC(Sc1sc(=S)sc1SC(C)C(=O)O)C(=O)O` (stereo not given), the Tm shift relative to glycine control was 3.28%.

Consider `NNC(=O)CNC(c1ccccc1)c1cc(Cl)ccc1NC(=O)c1ccccc1` (stereo not given), for which the Tm shift relative to glycine control was 2.13%.

Regarding `O=[N+]([O-])c1ccc2[nH]c3c(c2c1)CCCC3O` (stereo not given), the Tm shift relative to glycine control was 5.4%.

As for `CC1CC(C)CN(CC(=O)Nc2ccc(S(N)(=O)=O)cc2)C1` (stereo not given), the Tm shift relative to glycine control was 10% (active).

`COc1ccc(F)c(-c2nc(CN3CCC(c4ccccc4)CC3)c(C)o2)c1`: the Tm shift relative to glycine control is -0.88%.

For `Cc1ccc(Oc2cnn(-c3ccccc3)c(=O)c2Br)cc1`, the Tm shift relative to glycine control is -1.23%.

As to `COc1ccc2nc(SCC(=O)Nc3c(C)cc(C)cc3C)[nH]c2c1`, the Tm shift relative to glycine control is 2.89%.

As to `S=c1[nH]c2ccccc2c2ccccc12`, the Tm shift relative to glycine control is -5.09%.

Consider `CCCN(C(=O)c1nc2nccc(C)n2n1)c1c(N)n(Cc2ccccc2)c(=O)[nH]c1=O`, for which the Tm shift relative to glycine control was -5.77%.

On to `COc1ccc2nc(Nc3nc(-c4ccncc4)cs3)sc2c1`, for which the Tm shift relative to glycine control was 23.1% (active).

Regarding `CC(C)c1cc(CN2CCOCC2)cc(C(C)C)c1O`, the Tm shift relative to glycine control is -0.77%.

With `O=C(CSc1ccc(C(F)(F)F)cc1[N+](=O)[O-])NCCOc1ccccc1`, the Tm shift relative to glycine control is -6.06%.

As for `c1ccc(-c2c[nH]c(-c3ccccc3)c2)cc1`, the Tm shift relative to glycine control is 17.4% (active).

In the case of `COCc1c(C(=O)N/N=C\c2cccnc2)nnn1-c1nonc1N`, the Tm shift relative to glycine control was -1.82%.

As for `COc1ccc(/C=C(/CC(=O)Nc2ccc(C)cc2)c2nc3ccccc3s2)cc1`, the Tm shift relative to glycine control is -2.24%.

As for `COC(=O)CN(C(=S)Nc1ccc(Cl)cc1)C1CC(=O)N(c2ccc(OC)cc2)C1=O` (stereo not given), the Tm shift relative to glycine control was 1.51%.

For the compound `COc1ccccc1N(CCOc1ccccc1)S(=O)(=O)c1ccccc1`, the Tm shift relative to glycine control was 12.6% (active).

As to `Oc1ccc(/C=N/N(Cc2ccccc2)c2ccccc2)cc1`, the Tm shift relative to glycine control is 8.8%.

Turning to `COc1ccc(C(=O)NCc2nnc(SCC(=O)Nc3cccc(OC)c3)o2)cc1`, the Tm shift relative to glycine control was -1.39%.

In the case of `CN(C)c1nc(=Nc2cccc(Cl)c2)ss1`, the Tm shift relative to glycine control was -11%.

With `C#CCOCCOCCOCCNc1nc(N2CCN(C(=O)C([C@@H](C)CC)n3cc(C(N)COC(=O)C(F)(F)F)nn3)CC2)nc(N2CCN(C(=O)[C@H](CCCCN)n3cc(C(N)CC(C)C)nn3)CC2)n1` (stereo not given in full), the Tm shift relative to glycine control is 3.3%.

Consider `CN(C)c1ccc(NC(=O)CSc2n[nH]c(-c3ccco3)n2)cc1`, for which the Tm shift relative to glycine control was 0.92%.

Turning to `O=S(=O)(NC1CCCCC1N1CCN(c2ccccc2F)CC1)c1ccccc1` (stereo not given), the Tm shift relative to glycine control is -1.62%.

As for `O=C(CN1CCc2ccccc21)NC(c1ccccc1)c1ccccc1`, the Tm shift relative to glycine control was -10.2%.

For `O=C(O)c1cc2ccccc2c(=O)s1`, the Tm shift relative to glycine control is -0.71%.

For `COc1ccccc1N1CCN(S(=O)(=O)CCNC(=O)c2ccc(OC(C)C)cc2)CC1`, the Tm shift relative to glycine control was 0.83%.

Turning to `COc1ccc(OC)c(S(=O)(=O)N2CCCC(C(=O)NCCc3ccccc3)C2)c1` (stereo not given), the Tm shift relative to glycine control is 0.67%.

On to `CCOC(=O)N1CCN(C(=O)COc2ccc(Br)cc2)CC1`, for which the Tm shift relative to glycine control was 10.1% (active).

Turning to `CN(CCc1ccccn1)C1CCCN(S(=O)(=O)c2ccccc2Cl)C1` (stereo not given), the Tm shift relative to glycine control is -1.11%.

Consider `C=C(C)COc1ccc(-c2n[nH]c(C)c2-c2ccccc2)c(O)c1`, for which the Tm shift relative to glycine control is 10.9% (active).

For `O=C(c1cnn(-c2ccc(Cl)cc2)c1)c1ccccc1O`, the Tm shift relative to glycine control was -2.84%.

As for `Cc1sc(NC(=O)c2ccc3ncsc3c2)c(C(N)=O)c1C`, the Tm shift relative to glycine control is 28.4% (active).

In the case of `COc1ccc(OC)c(-c2csc(NC(=O)C3=NNC(=O)CC3)n2)c1`, the Tm shift relative to glycine control is -2.68%.

For the compound `Cn1cccc1C(=O)OCC(=O)NCCc1ccccc1`, the Tm shift relative to glycine control is -0.25%.

In the case of `Cc1ccc(CC2C(=O)N(c3ccc(F)cc3)C(=O)C2C)cc1` (stereo not given), the Tm shift relative to glycine control is 1.55%.

`CCOc1ccc(N/C=C/C(=O)c2ccccc2)cc1`: the Tm shift relative to glycine control was -12.3%.

Take `Cc1cc(CN(C)C(=O)c2cc(COc3ccc(C)c(C)c3)on2)n[nH]1`: the Tm shift relative to glycine control is -0.56%.

As for `O=C(Nc1cccc(C(=O)NC2CC2)c1)c1ccc(F)c(S(=O)(=O)N2CCOCC2)c1`, the Tm shift relative to glycine control was 4.42%.

Regarding `CCOc1cc2[nH]c(=S)n(Cc3ccc(C(=O)N4CCN(C)CC4)cc3)c(=O)c2cc1OCC`, the Tm shift relative to glycine control is -2.77%.

As for `O=C(N/N=C/c1ccc(OC(=O)c2ccccc2Cl)cc1)c1ccc(O)cc1`, the Tm shift relative to glycine control was 24.6% (active).

For `Cc1c(Nc2nc3ccccc3nc2NS(=O)(=O)c2cccs2)c(=O)n(-c2ccccc2)n1C`, the Tm shift relative to glycine control was 0.52%.

For the compound `CCCOc1ccc(/C=N/NC(=O)C2CC2)c(OCCC)c1`, the Tm shift relative to glycine control is 0.85%.

Take `O=C(N/N=C/c1ccc(OCc2ccccc2)cc1)c1ccc(O)cc1`: the Tm shift relative to glycine control is 28.3% (active).

Regarding `CCOc1ccc(S(=O)(=O)N/N=C(\C)c2ccc(Cl)c(Cl)c2Cl)cc1`, the Tm shift relative to glycine control is 16.2% (active).

Consider `Cc1cc(C(=O)CC#N)c(C)n1CC(F)(F)F`, for which the Tm shift relative to glycine control is 0.49%.

In the case of `O=C(CC1SC(N2CCOCC2)=NC1=O)Nc1ccccc1F` (stereo not given), the Tm shift relative to glycine control is -1.22%.

As to `O=C(CCN1CCCCC1)N=Nc1c(O)[nH]c2ccccc12`, the Tm shift relative to glycine control was -1%.

In the case of `COC(=O)Cc1ccc(NC(=S)NCc2ccc(Cl)cc2)cc1`, the Tm shift relative to glycine control was -5.66%.

For `CCOc1cccc(SCc2noc(C(=O)NC(C)C)c2C(=O)O)c1`, the Tm shift relative to glycine control is -0.97%.

For `Cc1ccc(OCC(=O)N2CCN(C(=O)c3cccnc3)CC2)cc1`, the Tm shift relative to glycine control is -1.15%.

In the case of `C=C(C)C1CC=C(C)/C(=N/NC(=O)CCCNc2cccc(C)c2)C1` (stereo not given), the Tm shift relative to glycine control is -0.09%.

As for `COc1ccc(CC(=O)Nc2c(C(N)=O)oc3ccccc23)cc1`, the Tm shift relative to glycine control was 16.1% (active).

Consider `Cc1nc([N+](=O)[O-])c(NCCCO)n1Cc1ccccc1`, for which the Tm shift relative to glycine control is -1.5%.

Take `CCCc1ccc(OCCNC(=O)c2ccccc2Br)cc1`: the Tm shift relative to glycine control is -0.74%.

Take `CCN(CC)c1ccc(NC(=O)C2CCC(CNc3c(N4CCCC4)c(=O)c3=O)CC2)c(C)c1` (stereo not given): the Tm shift relative to glycine control was 1.77%.

With `CCOc1ccc2nc(Nc3nc4ccc(NC(C)=O)cc4s3)sc2c1`, the Tm shift relative to glycine control was 25.2% (active).

`COC(=O)C1C(=O)NCC1c1ccc(OC)cc1` (stereo not given): the Tm shift relative to glycine control was -0.83%.

As for `Cc1ccc(NC(=O)Cn2c(=O)n(CCC(=O)NC3CCN(Cc4ccccc4)CC3)c(=O)c3ccccc32)cc1`, the Tm shift relative to glycine control is 0.79%.

For the compound `O=C(CNS(=O)(=O)c1ccc2ccccc2c1)Nc1ccc(F)c(F)c1F`, the Tm shift relative to glycine control was 35% (active).

As to `CCOC(=O)c1sc(NC(=O)c2sc(C)nc2C)nc1C`, the Tm shift relative to glycine control is 3.53%.

As to `COc1cc(NC(=O)c2cncc(-c3ccc(C#N)cc3)c2)cc(C(=O)Nc2cccc(C(F)(F)F)c2)c1`, the Tm shift relative to glycine control was -1.27%.
